We go through 26 compounds from PubChem BioAssay (Tox21).

Structures are written as SMILES. Inconclusive results are not listed. A number with no mark means an inactive call. The source made the active and inactive calls. Unless noted, the call rests on the fitted dose curve; in most records, active means well fitted curve in the direction sought with a large enough effect in the repeat runs; inconclusive means weak or mixed curves; inactive means no such curve, though single readings can be large; an effect the other way counts as inactive or inconclusive.

A short description of assay [1]: qHTS assay to identify aromatase inhibitors - cell viability counter screen (AID 743084).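 Further: cells stimulated with testosterone during compound exposure; nearly all actives have a fitted effect of over 55% in size.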
Assay [2] deals with Aryl hydrocarbon receptor (Homo sapiens) (UniProt P35869). The assay is described as follows: qHTS assay to identify small molecule that activate the aryl hydrocarbon receptor (AhR) signaling pathway (AID 743085). Further: nearly all actives have a fitted effect of over 15% in size. Further: potency means the concentration at half of the fitted maximal effect.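 On activation: HG2L7.5c1 human HepG2 liver cells with stably integrated DRE-driven firefly reporter; series mostly up to about 70 µM.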 The essentials:
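HepG2 cells stably carrying a 20-DRE firefly luciferase reporter (HG2L7.5c1) treated with compound for 24 hr at 37C. Luciferase read by ONE-Glo luminescence, with CellTiter-Fluor viability read first.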
(In general: qHTS replaces the single test concentration by a dilution series.)

The nature of assay [3]: qHTS assay to identify small molecule that activate the aryl hydrocarbon receptor (AhR) signaling pathway - cell viability counter screen (AID 743086).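 Further: HepG2 liver cells carrying the AhR DRE luciferase reporter; series mostly up to about 70 µM; nearly all actives have a fitted effect of over 45% in size.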 The gist of the method: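 HepG2-AhR-luc (HG2L7.5c1) cells, 4000/well, treated 24 h at 37 C with compound; viability measured as CellTiter-Fluor fluorescence after 30 min in the same wells as the luciferase read.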
The nature of assay [4]: qHTS assay for small molecule agonists of the antioxidant response element (ARE) signaling pathway (AID 743202; active means well fitted activation curve with a large enough effect in the signal ratio in the repeat runs, not every such curve was filed as active; the % refers to the signal ratio). The gist of the method: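 ARE-bla HepG2 cells (beta-lactamase reporter under the antioxidant response element), plated 5 hours, then exposed to compounds 16 hours at 37 C. LiveBLAzer B/G FRET substrate added for 2 hours at room temperature; fluorescence intensity read.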

A short description of assay [5]: qHTS assay for small molecule agonists of the antioxidant response element (ARE) signaling pathway - cell viability counter screen (AID 743203; calls by dose curve; further: nearly all actives have a fitted effect of over 55% in size). The essentials:
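ARE-bla HepG2 cells were plated, rested 5 h at 37C/5% CO2, then exposed to compounds in DMSO for 16 h. Viability was read as CellTiter-Glo luminescence after 30 min at room temperature, in the same wells as the ARE screen.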

Assay [6] in a line: qHTS assay for small molecule activators of the heat shock response signaling pathway - cell viability counter screen (AID 743209). Further: nearly all actives have a fitted effect of over 50% in size. The gist of the method: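 HSE-bla HeLa cells plated overnight, then exposed to Tox21 compounds (23 nL in DMSO) for 5 h at 37 C. After the bla reporter read, CellTiter-Glo was added in the same wells and luminescence read after 30 min at room temperature.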

Assay [7] is described as follows: qHTS assay for small molecule activators of the heat shock response signaling pathway (AID 743210; active means well fitted activation curve with a large enough effect in the signal ratio in the repeat runs, with a control signal flat, not every such curve was filed as active; the % refers to the signal ratio; further: series mostly up to about 63 µM). The essentials:
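HSE-bla HeLa cells (beta-lactamase reporter under heat shock response elements), plated overnight, then exposed to compounds 5 h at 37 C; LiveBLAzer B/G FRET substrate added, 2.5 h at room temperature, fluorescence intensity read.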

Assay [8] is described as follows: qHTS assay to identify small molecule antagonists of the peroxisome proliferator-activated receptor gamma (PPARg) signaling pathway - cell viability counter screen (AID 743194). Further: nearly all actives have a fitted effect of over 55% in size. The essentials:
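Cytotoxicity counter screen in PPARg-bla HEK293H cells, same wells as reporter assay. Compounds plus 50 nM rosiglitazone (final) for 17 h at 37 C, then viability read by CellTiter-Glo luminescence.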

Assay [9] deals with Peroxisome proliferator-activated receptor gamma (Homo sapiens) (UniProt P37231). The assay is described as follows: qHTS assay to identify small molecule antagonists of the peroxisome proliferator-activated receptor gamma (PPARg) signaling pathway (AID 743191; calls by dose curve; further: series mostly up to about 63 µM; nearly all actives have a fitted effect of over 30% in size). The gist of the method:
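GeneBLAzer PPARg UAS-bla HEK293H cells, 5 h post-plating, exposed to compounds 17 h at 37C. LiveBLAzer B/G FRET substrate added for 1 h at room temperature; beta-lactamase reporter read by fluorescence intensity.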

The target is the same in assay [10]. The assay is described as follows: qHTS assay to identify small molecule agonists of the peroxisome proliferator-activated receptor gamma (PPARg) signaling pathway (AID 743094; active means well fitted activation curve with a large enough effect in the signal ratio in the repeat runs, not every such curve was filed as active; the % refers to the signal ratio). The gist of the method: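 GeneBLAzer PPARg UAS-bla HEK293H cells were plated, rested 5 h, then exposed to compounds for 17 h at 37C. Beta-lactamase activity was read by LiveBLAzer B/G FRET substrate fluorescence after 1 h at room temperature.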
On the % scale 0 is the no-effect control and ±100 the full control effect.

Peroxisome proliferator-activated receptor gamma (Homo sapiens), sequence (P37231 whole entry, looked up): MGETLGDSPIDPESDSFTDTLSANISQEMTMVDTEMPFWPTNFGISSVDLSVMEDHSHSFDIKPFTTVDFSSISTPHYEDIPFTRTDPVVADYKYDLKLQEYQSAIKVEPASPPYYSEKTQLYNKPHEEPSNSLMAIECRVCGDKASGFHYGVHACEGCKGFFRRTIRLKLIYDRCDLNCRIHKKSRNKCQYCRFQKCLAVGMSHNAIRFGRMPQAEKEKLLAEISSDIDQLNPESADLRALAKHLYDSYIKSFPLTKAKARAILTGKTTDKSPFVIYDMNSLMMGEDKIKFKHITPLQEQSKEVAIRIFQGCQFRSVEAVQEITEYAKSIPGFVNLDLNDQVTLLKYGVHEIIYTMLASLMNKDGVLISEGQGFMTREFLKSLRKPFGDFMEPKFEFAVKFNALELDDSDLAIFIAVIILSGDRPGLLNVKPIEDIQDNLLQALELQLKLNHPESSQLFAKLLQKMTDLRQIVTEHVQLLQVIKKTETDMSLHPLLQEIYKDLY
Aryl hydrocarbon receptor (Homo sapiens), sequence (P35869 whole entry, looked up): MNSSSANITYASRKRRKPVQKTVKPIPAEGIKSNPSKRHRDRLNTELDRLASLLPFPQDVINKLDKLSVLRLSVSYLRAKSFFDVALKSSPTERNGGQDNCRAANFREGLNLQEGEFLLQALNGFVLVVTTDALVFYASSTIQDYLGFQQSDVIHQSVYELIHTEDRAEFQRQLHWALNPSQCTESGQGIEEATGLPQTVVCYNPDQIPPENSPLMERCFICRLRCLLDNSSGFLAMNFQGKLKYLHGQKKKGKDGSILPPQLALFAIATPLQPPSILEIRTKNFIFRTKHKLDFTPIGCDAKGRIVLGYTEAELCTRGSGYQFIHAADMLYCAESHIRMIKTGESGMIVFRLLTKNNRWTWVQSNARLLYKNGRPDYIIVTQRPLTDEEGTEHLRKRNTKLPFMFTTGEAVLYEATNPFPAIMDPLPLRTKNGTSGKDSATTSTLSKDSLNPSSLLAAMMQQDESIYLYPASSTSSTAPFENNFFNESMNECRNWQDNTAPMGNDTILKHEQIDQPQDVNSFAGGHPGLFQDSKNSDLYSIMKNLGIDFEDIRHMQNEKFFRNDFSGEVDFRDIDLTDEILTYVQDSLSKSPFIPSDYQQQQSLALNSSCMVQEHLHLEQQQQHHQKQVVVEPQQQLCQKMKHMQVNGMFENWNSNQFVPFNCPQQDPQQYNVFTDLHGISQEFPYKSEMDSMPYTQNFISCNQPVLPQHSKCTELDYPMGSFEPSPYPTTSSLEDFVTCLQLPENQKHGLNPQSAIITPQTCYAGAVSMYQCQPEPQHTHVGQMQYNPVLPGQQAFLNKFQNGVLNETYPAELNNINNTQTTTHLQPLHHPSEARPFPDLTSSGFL

Regarding `CC(C)(C)C1CCCCC1=O` (centres undefined), the Potency result in assay [1], in assay [2], in assay [4], in [5] and in [7] was “inactive” throughout. Besides, the compound was classed as inactive in assay [3] and in assay [6].
`CC(C)NCC(O)COc1ccc(CCOCC2CC2)cc1` (centres undefined): the Potency result in [1], in [2], in [8], in [4], in assay [5] and in [7] was “inactive” in each case. Moreover, the compound was called inactive in assay [3] and in assay [6].
On to `CCCCCCCCCCCCOCCOS(=O)(=O)O`, for which the Potency result in assay [1], in assay [2], in assay [9], in [8], in assay [5] and in [7] was “inactive” throughout. For the same compound, the result in assay [3] and in assay [6] was inactive.
For `O=c1[nH]c(=O)n([C@H]2C[C@H](O)[C@@H](CO)O2)cc1C(F)(F)F`, the Potency entry in assay [1], in assay [2], in assay [8] and in [5] was “inactive” throughout. Also, the compound was classed as inactive in assay [3] and in assay [6].
For `ClC(Cl)Cl`, the Potency entry in assay [1], in assay [2], in assay [8], in assay [4], in assay [5] and in [7] was “inactive” in each case. For the same compound, the call in assay [3] was inactive.
For the compound `CC(C)OC(C)C`, the Potency entry in assay [1], in assay [2], in assay [10], in assay [8], in assay [5] and in assay [7] was “inactive” in each case. Moreover, the compound was classed as inactive in assay [3] and in assay [6].
For the compound `CCOC(=O)C(Br)c1ccccc1` (centres undefined), the Potency entry in assay [1], in assay [2], in assay [10] and in assay [7] was “inactive” in each case. The result in assay [3] and in assay [6] was inactive.
Turning to `O=C(O)CN(CCN(CC(=O)O)CC(=O)O)CCN(CC(=O)O)CC(=O)O`, the Potency entry in assay [1], in assay [2], in [9], in assay [8], in assay [5] and in assay [7] was “inactive” throughout. The call in [3] and in assay [6] was inactive.
As to `CCCCCOc1ccc(C2SC(=O)NC2=O)cc1OCC` (centres undefined), the Potency result in [1], in assay [4], in assay [5] and in assay [7] was “inactive” in each case. Besides, the Potency in assay [2] was 29.8 µM (active). For the same compound, the call in assay [3] and in assay [6] was inactive.
For `O=C(O)c1ccccc1Nc1cc(Cl)ccc1C(=O)O`, the Potency result in assay [1], in assay [2], in assay [4] and in assay [5] was “inactive” each time. The call in assay [3] and in assay [6] was inactive.
For `CN(CCCN1c2ccccc2CCc2ccccc21)CC(=O)c1ccc(Cl)cc1`, the Potency result in [1], in assay [9] and in [5] was “inactive” each time. For the same compound, the Potency in assay [2] is 29.8 µM (active).
On to `O=C1CCCc2ccccc21`, for which the Potency entry in assay [1], in assay [10], in assay [4], in [5] and in assay [7] was “inactive” each time. Besides, the outcome in [3] and in assay [6] was inactive.
Regarding `OC[C@H]1O[C@@H](O[C@H]2[C@H](O)[C@@H](O)[C@H](O)O[C@@H]2CO)[C@H](O)[C@@H](O)[C@H]1O`, the Potency entry in [1], in [10], in [8], in [4], in assay [5] and in assay [7] was “inactive” each time. Also, the outcome in assay [3] and in assay [6] was inactive.
`CCCCC(=O)O[C@]1(C(=O)CO)[C@H](C)C[C@H]2[C@@H]3CCC4=CC(=O)C=C[C@]4(C)[C@@]3(F)[C@@H](O)C[C@@]21C`: the Potency entry in assay [1], in assay [2] and in assay [7] was “inactive” each time. For the same compound, the result in assay [3] and in assay [6] was inactive.
Consider `CC(C)Nc1nc(N)nc(Cl)n1`, for which the Potency result in assay [1], in [10], in assay [8], in assay [4] and in assay [7] was “inactive” throughout. Also, the outcome in [3] and in [6] was inactive.
`NC(Cc1ccc(F)cc1)C(=O)O` (centres undefined): the activity change, negative = cytotoxicity in assay [1] is -2.35% [at 8.47 µM]. In addition, the viability change, negative = cytotoxic in assay [3] was 2.78% [at 8.47 µM]; in assay [5], -1.52% [at 8.36 µM]. Besides, the values for the activation in assay [10] and in assay [4] were 0.33% [at 7.08 µM] and -7.28% [at 8.36 µM], respectively. Also, the ratio activity, negative = inhibition in assay [9] is 6.5% [at 5.95 µM].
For the compound `NC1=NCC2c3ccccc3Cc3ccccc3N12` (centres undefined), the Potency result in assay [1], in assay [2], in assay [5] and in assay [7] was “inactive” in each case. Moreover, the compound was called inactive in [3] and in [6].
For the compound `CN1CCC[C@@H]1Cc1c[nH]c2ccc(CCS(=O)(=O)c3ccccc3)cc12`, the Potency result in assay [1], in [2], in assay [8], in assay [4], in assay [5] and in [7] was “inactive” each time. Moreover, the compound was classed as inactive in assay [6].
Turning to `CCN(CCCc1ccccc1)CCCc1ccccc1`, the Potency entry in [1], in [10], in assay [5] and in assay [7] was “inactive” throughout. Besides, the compound was called inactive in assay [3] and in assay [6].
With `CN1[C@@H]2CC[C@H]1CC(OC(=O)c1c[nH]c3ccccc13)C2` (some centres undefined), the Potency entry in assay [1], in [2], in assay [10], in assay [4], in assay [5] and in assay [7] was “inactive” each time. Besides, the compound was called inactive in assay [6].
On to `CC/C=C\CCOC(=O)C(C)C`, for which the Potency entry in [1], in assay [10], in [5] and in [7] was “inactive” in each case. For the same compound, the outcome in assay [3] and in assay [6] was inactive.
For `O=C(Cl)c1cccc([N+](=O)[O-])c1`, the Potency result in assay [1], in assay [10], in assay [8], in [4], in assay [5] and in assay [7] was “inactive” throughout. The outcome in [3] and in assay [6] was inactive.
`CNCCC(Oc1ccccc1OC)c1ccccc1` (centres undefined): the Potency result in assay [1], in [10], in assay [9], in assay [8], in assay [4] and in [5] was “inactive” in each case. The Potency result in [7] was “inactive”. The outcome in assay [3] and in [6] was inactive.
Consider `Cc1cc(S(=O)(=O)O)c(N)cc1Cl`, for which the Potency result in assay [1], in assay [10], in [8] and in [7] was “inactive” in each case. Further, the result in assay [3] was inactive.
For the compound `CCN(O)CC`, the Potency entry in assay [1], in assay [10], in assay [4], in [5] and in assay [7] was “inactive” in each case. For the same compound, the compound was called inactive in [3] and in assay [6].
For `Nc1ccc(Oc2ccc(N)c(N)c2)cc1`, the Potency entry in assay [1], in assay [10], in assay [8] and in assay [5] was “inactive” in each case. Besides, the Potency in [2] is 1.54 µM (active).
